Measurements: the OligoGym collection
Note: reference of the scale not given here.

What follows are sequences tested against ZNF250 (assay: pooled miR-30 sensor sort-seq; sequence = guide strand). Conditions: shRNA.
TTACTAAGGACTGAGCTCTGGC was tested, and the sensor-assay potency score (higher = more potent) was 0.163.
With TTTGTGACACTGAATCGCCAAA the sensor-assay potency score (higher = more potent) was -1.66.
Sequence TTATTTTCTTGATCAATCCTCC has a sensor-assay potency score (higher = more potent) of 0.32.
Work on TTTTGTGACACTGAATCGCCAA yielded a sensor-assay potency score (higher = more potent) of 0.484.

These sequences were tested against ZNF259 in the same assay as above. Conditions: shRNA.
TTGTACTAGCTTCATGTTGGTC gave a sensor-assay potency score (higher = more potent) of -0.732.
For TCAGTCTTCACCACTTCTCTGT, the sensor-assay potency score (higher = more potent) was 0.0434.
Sequence TTCAGTTTGACAATGAACTCAT has a sensor-assay potency score (higher = more potent) of 0.875.
TCACACTTGCATCACAAGCTGT gave a sensor-assay potency score (higher = more potent) of -0.681.
With TAAACTCCTGTAGTCTCTCCGT the sensor-assay potency score (higher = more potent) was -0.469.
TTCATTTCTGAGATCTTCCTCT showed a sensor-assay potency score (higher = more potent) of 0.123.
TTGTAGTGTGTGATCACCAGGG gave a sensor-assay potency score (higher = more potent) of 0.392.
TTCTGAGATCTTCCTCTTCTGG gave a sensor-assay potency score (higher = more potent) of -1.55.
Sequence TTTTCCACAAAACTGTTCCCTG has a sensor-assay potency score (higher = more potent) of -0.697.
In the case of TTGCAGTAACAGTTCATGCATA, the sensor-assay potency score (higher = more potent) is reported as -0.757.
TTCGATGATCTGGTCCATCTTC showed a sensor-assay potency score (higher = more potent) of -0.231.
TAACACAATAGGCTCACACTTG was tested, and the sensor-assay potency score (higher = more potent) was -0.434.

What follows are sequences tested against ZNF263 in the same assay as above. Conditions: shRNA.
Work on TTCAGTGCAGTCCACACCCATA yielded a sensor-assay potency score (higher = more potent) of -1.37.
TAAGGTAAACTGGACAGTCAGG showed a sensor-assay potency score (higher = more potent) of -0.825.
Work on TACACAGTCTTTCAGCTGCATG yielded a sensor-assay potency score (higher = more potent) of -1.42.
TTTCAGTGCAGTCCACACCCAT was tested, and the sensor-assay potency score (higher = more potent) was -0.797.
TGAAGCTCGGTGACTCTCGTGC showed a sensor-assay potency score (higher = more potent) of 0.166.
TTGAAGCTCGGTGACTCTCGTG was tested, and the sensor-assay potency score (higher = more potent) was -0.044.
In the case of TTTTATGCCAATCCTCTGCTGC, the sensor-assay potency score (higher = more potent) is reported as 0.0855.
With TTATAGGGTCTCTCTCCCGTAT the sensor-assay potency score (higher = more potent) was -0.848.
For TTTGGCTGCAGTTCCTTCGGTC, the sensor-assay potency score (higher = more potent) was 0.0507.
Sequence TTATCAGACACCTACTTCCTCT has a sensor-assay potency score (higher = more potent) of -0.271.

The sequences below were run against ZNF300 in the same assay as above. Conditions: shRNA.
In the case of TTCCACATTCAGAACAATCATA, the sensor-assay potency score (higher = more potent) is reported as -0.99.
TTACTGAATCTGATCAACCTAT was tested, and the sensor-assay potency score (higher = more potent) was -0.267.
Work on ATGAGTTCTGTCTTCCTGCTGA yielded a sensor-assay potency score (higher = more potent) of 0.161.
Work on TTCTGTATGCTTAACTTGCTGT yielded a sensor-assay potency score (higher = more potent) of -0.0649.
TTTTTTTCTTGAATTGCTCTTA gave a sensor-assay potency score (higher = more potent) of 0.496.
TAAAACAAGGTCTGACTTCTGA was tested, and the sensor-assay potency score (higher = more potent) was -0.123.
With TTAGTCTTAACATCTAATGCTT the sensor-assay potency score (higher = more potent) was -0.171.
TAGTCTTAACATCTAATGCTTC was tested, and the sensor-assay potency score (higher = more potent) was -0.419.
TTGCTCTTATAACAACTCGGTA gave a sensor-assay potency score (higher = more potent) of -1.42.
TGAGTTGTGACTTCTTAGCAAA was tested, and the sensor-assay potency score (higher = more potent) was -1.22.

What follows are sequences tested against ZNF322A in the same assay as above. Conditions: shRNA.
TAAGACAGGAGCTTCTACCAAA was tested, and the sensor-assay potency score (higher = more potent) was -0.88.
TATGAGTCAACTAACTATGAGA was tested, and the sensor-assay potency score (higher = more potent) was -0.783.
Sequence TTCACCAATGTGTACTGTCTGA has a sensor-assay potency score (higher = more potent) of -0.693.
TTTTTCACCAATGTGTACTGTC was tested, and the sensor-assay potency score (higher = more potent) was 0.583.
